Experimental data: PubChem BioAssay (Tox21)
Unmarked numbers belong to inactive results. Results filed as inconclusive are left out. Entries that show only a call come without a potency. Calls of active or inactive are those of the source. Calls come from the whole dose curve; as a rule, active = well fitted curve in the direction sought with a large enough effect in the repeat runs; inconclusive = weak or mixed curves; inactive = no such curve, though single readings can be large; an effect the other way counts as inactive or inconclusive.

Columns and labels:
[1] = Human pregnane X receptor (PXR) small molecule agonists, qHTS cell viability counter screen (AID 1346977); note: nearly all actives have a fitted effect of over 50% in size; note: potency is the fitted concentration of half-maximal effect
How it was run: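 Cytotoxicity counter screen run in the same wells as the PXR luciferase assay, using PXR-Luc HepG2 cells in charcoal-stripped serum medium. Viability: CellTiter-Fluor fluorescence after 24hr compound treatment.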

[2] = Caspase-3/7 induction in HepG2 cells by small molecules, qHTS assay (AID 1346978); note: nearly all actives have a fitted effect of over 15% in size
How it was run: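 Caspase-3/7 induction was measured by Caspase-Glo 3/7 luminescence (30 min, room temperature) after a 17 hr compound exposure of wild-type HepG2 cells seeded at 2,000 per well and pre-incubated 5 hr.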

[3] = Caspase-3/7 induction in CHO-K1 cells by small molecules, qHTS cell viability counter screen (AID 1346979); note: nearly all actives have a fitted effect of over 35% in size
How it was run: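 Cytotoxicity counter screen run in parallel with the caspase-3/7 assay: CHO-K1 cells, 16hr compound treatment at 37C, then CellTiter-Fluor for 1hr before fluorescence reading.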

[4] = Caspase-3/7 induction in CHO-K1 cells by small molecules, qHTS assay (AID 1346980); note: nearly all actives have a fitted effect of over 15% in size
How it was run: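 Luminescent Caspase-Glo 3/7 read (30min, room temperature) quantified apoptosis induction. Cells were wild-type CHO-K1, treated with compound for 17hr at 37 C and 5% CO2.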

[5] = Caspase-3/7 induction in HepG2 cells by small molecules, qHTS cell viability counter screen (AID 1346981); note: series mostly up to about 92 µM; nearly all actives have a fitted effect of over 30% in size
How it was run: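 After a 5-hr attachment period at 37 C and 5% CO2, wild-type HepG2 cells received compounds in DMSO. Sixteen hours later CellTiter-Fluor was dispensed and the fluorescent signal quantified after a further hour.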

[6] = target: Nuclear receptor subfamily 1 group I member 2 (Homo sapiens) (UniProt O75469); test: Human pregnane X receptor (PXR) small molecule agonists, qHTS assay (AID 1346982); note: nearly all actives have a fitted effect of over 35% in size; note: potency is the fitted concentration of half-maximal effect
Chain of Nuclear receptor subfamily 1 group I member 2 (Homo sapiens) (O75469 whole entry, looked up): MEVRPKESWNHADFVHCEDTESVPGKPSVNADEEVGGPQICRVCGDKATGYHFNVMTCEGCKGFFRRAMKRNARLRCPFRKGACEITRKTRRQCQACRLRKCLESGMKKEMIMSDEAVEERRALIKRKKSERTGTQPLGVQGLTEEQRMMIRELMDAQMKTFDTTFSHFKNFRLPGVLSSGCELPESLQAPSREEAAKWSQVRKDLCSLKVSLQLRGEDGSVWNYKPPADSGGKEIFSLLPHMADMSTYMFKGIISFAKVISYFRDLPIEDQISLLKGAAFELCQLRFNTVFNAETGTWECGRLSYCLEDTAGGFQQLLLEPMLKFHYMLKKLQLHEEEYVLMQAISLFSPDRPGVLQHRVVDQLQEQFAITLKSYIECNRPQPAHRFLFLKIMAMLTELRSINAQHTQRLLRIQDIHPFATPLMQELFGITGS
How it was run: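 Tox21 qHTS; PXR-Luc HepG2; compounds pinned from DMSO; 24 hr, 37 C; ONE-Glo luciferase detection, 30 min room temperature.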

[7] = target: Cytochrome P450 2D6 (Homo sapiens) (UniProt P10635); test: Cytochrome P450 Family 2 Subfamily D Member 6 (CYP2D6) small molecule antagonists: luciferase reporter qHTS assay (AID 1671196); note: nearly all actives have a fitted effect of over 50% in size; note: potency is the fitted concentration of half-maximal effect
Chain of Cytochrome P450 2D6 (Homo sapiens) (P10635 whole entry, looked up): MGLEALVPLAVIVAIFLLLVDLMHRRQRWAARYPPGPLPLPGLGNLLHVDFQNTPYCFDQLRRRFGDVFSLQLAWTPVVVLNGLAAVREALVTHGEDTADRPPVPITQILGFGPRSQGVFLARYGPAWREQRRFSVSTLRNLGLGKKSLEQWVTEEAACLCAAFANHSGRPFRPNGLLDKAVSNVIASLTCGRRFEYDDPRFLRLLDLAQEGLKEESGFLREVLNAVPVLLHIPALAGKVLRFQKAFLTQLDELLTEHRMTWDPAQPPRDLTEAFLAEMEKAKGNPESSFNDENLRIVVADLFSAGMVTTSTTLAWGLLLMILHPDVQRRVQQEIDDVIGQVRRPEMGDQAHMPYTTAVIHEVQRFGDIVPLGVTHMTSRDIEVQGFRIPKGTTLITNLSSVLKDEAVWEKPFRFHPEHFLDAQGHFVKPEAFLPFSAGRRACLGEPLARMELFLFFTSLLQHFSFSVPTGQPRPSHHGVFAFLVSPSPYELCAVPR
How it was run: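 Room-temperature luminescent CYP2D6 activity assay: compound preincubated 10 min with enzyme–substrate mix, NADPH-initiated reaction 1 h, detection reagent 20 min before reading.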

[8] = target: Cytochrome P450 2C19 (Homo sapiens) (UniProt P33261); test: Cytochrome P450 Family 2 Subfamily C Member 19 (CYP2C19) small molecule antagonists: luciferase reporter qHTS assay (AID 1671197); note: nearly all actives have a fitted effect of over 65% in size; note: potency is the fitted concentration of half-maximal effect
Chain of Cytochrome P450 2C19 (Homo sapiens) (P33261 whole entry, looked up): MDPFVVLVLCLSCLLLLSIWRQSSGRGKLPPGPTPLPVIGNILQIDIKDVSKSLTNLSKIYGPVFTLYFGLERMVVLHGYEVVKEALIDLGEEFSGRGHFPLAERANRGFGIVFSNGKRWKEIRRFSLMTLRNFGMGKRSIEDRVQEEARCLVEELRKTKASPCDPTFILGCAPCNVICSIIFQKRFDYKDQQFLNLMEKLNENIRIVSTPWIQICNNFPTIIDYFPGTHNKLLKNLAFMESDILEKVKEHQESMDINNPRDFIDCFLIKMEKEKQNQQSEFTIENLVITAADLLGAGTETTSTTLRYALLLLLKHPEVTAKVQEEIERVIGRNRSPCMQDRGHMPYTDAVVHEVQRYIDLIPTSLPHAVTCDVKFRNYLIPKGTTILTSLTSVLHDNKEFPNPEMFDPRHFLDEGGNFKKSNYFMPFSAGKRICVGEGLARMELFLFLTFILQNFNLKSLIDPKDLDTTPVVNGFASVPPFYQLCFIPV
How it was run: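 P450-Glo CYP2C19 system: enzyme-substrate mix with compound 10 min at room temperature, then NADPH regeneration solution, 1 h at 37C. Proluciferin-to-luciferin conversion detected by luminescence after 20 min with detection reagent; ketoconazole as positive control.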

[9] = target: Cytochrome P450 2C9 (Homo sapiens) (UniProt P11712); test: Cytochrome P450 Family 2 Subfamily C Member 9 (CYP2C9) small molecule antagonists: luciferase reporter qHTS assay (AID 1671198); note: nearly all actives have a fitted effect of over 50% in size; note: potency is the fitted concentration of half-maximal effect
Chain of Cytochrome P450 2C9 (Homo sapiens) (P11712 whole entry, looked up): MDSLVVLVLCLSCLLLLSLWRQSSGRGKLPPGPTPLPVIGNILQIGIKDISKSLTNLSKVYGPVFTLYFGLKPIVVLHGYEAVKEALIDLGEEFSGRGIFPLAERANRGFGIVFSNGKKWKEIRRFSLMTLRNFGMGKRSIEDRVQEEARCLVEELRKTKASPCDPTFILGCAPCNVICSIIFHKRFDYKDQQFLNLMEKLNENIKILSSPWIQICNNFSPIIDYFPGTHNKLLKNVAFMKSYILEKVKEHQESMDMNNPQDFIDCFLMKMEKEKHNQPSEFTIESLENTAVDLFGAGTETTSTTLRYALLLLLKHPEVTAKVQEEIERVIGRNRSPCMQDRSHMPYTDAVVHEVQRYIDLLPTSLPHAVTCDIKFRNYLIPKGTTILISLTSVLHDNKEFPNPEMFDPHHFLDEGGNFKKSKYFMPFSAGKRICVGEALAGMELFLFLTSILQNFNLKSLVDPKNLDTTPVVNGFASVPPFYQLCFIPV
How it was run: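 Enzyme-substrate mix preincubated with compound 10 min at room temperature; reaction started with NADPH regeneration solution, 1 h 37C. Luminescent luciferin product read after 20 min detection reagent.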

[10] = target: Cytochrome P450 1A2 (Homo sapiens) (UniProt P05177); test: Cytochrome P450 Family 1 Subfamily A Member 2 (CYP1A2) small molecule antagonists: luciferase reporter qHTS assay (AID 1671199); note: nearly all actives have a fitted effect of over 50% in size; note: potency is the fitted concentration of half-maximal effect
Chain of Cytochrome P450 1A2 (Homo sapiens) (P05177 whole entry, looked up): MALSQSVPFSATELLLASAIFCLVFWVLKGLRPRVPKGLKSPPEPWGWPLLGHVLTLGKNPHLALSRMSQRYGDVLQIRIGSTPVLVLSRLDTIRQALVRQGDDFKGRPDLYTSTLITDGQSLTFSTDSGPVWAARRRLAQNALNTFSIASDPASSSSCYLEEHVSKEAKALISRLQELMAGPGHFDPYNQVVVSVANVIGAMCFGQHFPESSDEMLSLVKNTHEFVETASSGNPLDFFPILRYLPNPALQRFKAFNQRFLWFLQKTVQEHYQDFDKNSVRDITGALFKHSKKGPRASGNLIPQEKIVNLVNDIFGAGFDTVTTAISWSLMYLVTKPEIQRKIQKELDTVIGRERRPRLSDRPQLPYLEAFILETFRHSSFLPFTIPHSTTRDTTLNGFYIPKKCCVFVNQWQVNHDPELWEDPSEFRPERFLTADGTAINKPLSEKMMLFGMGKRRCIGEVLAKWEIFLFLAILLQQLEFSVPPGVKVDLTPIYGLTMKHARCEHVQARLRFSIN
How it was run: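 Room-temperature CYP1A2 reaction with proluciferin substrate: compounds added from DMSO, 10 min preincubation, NADPH regeneration for 1 h. Luciferin detection reagent then added; luminescence recorded as RLU.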

[11] = target: Voltage-gated inwardly rectifying potassium channel KCNH2 (Homo sapiens) (UniProt Q12809); test: Human Ether-a-go-go-Related Gene (hERG) channel small molecule antagonists: fluorescence cell-based qHTS assay (AID 1671200); note: nearly all actives have a fitted effect of over 50% in size; note: potency is the fitted concentration of half-maximal effect
Chain of Voltage-gated inwardly rectifying potassium channel KCNH2 (Homo sapiens) (Q12809 whole entry, looked up): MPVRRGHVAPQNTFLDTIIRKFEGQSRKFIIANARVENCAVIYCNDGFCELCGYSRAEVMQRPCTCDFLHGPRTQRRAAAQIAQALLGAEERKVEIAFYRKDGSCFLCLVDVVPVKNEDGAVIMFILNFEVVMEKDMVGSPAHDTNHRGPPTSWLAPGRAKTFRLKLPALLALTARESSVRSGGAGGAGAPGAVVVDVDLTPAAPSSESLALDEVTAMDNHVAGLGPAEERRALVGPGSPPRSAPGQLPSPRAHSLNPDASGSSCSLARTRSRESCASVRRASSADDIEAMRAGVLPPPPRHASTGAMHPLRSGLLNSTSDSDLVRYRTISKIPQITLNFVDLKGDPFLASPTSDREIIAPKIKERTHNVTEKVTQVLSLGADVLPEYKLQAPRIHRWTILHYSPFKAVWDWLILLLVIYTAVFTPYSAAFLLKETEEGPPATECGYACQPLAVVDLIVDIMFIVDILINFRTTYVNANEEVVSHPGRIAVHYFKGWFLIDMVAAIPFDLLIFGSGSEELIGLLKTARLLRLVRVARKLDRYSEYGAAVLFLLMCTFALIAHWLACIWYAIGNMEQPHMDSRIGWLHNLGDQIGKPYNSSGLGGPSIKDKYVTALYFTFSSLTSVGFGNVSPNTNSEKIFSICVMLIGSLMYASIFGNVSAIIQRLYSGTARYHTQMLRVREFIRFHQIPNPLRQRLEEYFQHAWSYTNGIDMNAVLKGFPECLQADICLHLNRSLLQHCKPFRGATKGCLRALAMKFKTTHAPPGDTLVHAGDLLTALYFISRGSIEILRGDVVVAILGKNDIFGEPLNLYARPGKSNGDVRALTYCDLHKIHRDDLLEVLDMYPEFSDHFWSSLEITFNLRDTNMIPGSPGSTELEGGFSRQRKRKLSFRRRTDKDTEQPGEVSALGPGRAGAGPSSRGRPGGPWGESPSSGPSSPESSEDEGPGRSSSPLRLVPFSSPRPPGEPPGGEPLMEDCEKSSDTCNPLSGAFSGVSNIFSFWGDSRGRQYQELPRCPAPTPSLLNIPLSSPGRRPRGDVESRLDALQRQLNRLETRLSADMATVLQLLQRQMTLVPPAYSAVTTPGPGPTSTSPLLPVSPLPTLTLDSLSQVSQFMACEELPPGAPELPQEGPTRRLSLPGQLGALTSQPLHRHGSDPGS
How it was run: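 Fluorescence at 540 nm emission (480 nm excitation) was recorded kinetically for 2 min at 1-second intervals once the thallium-containing stimulus reached cells previously loaded with FluxOR II dye.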

[12] = target: Cytochrome P450 3A4 (Homo sapiens) (UniProt P08684); test: Cytochrome P450 Family 3 Subfamily A Member 4 (CYP3A4) small molecule antagonists: luciferase reporter qHTS assay (AID 1671201); note: nearly all actives have a fitted effect of over 50% in size; note: potency is the fitted concentration of half-maximal effect
Chain of Cytochrome P450 3A4 (Homo sapiens) (P08684 whole entry, looked up): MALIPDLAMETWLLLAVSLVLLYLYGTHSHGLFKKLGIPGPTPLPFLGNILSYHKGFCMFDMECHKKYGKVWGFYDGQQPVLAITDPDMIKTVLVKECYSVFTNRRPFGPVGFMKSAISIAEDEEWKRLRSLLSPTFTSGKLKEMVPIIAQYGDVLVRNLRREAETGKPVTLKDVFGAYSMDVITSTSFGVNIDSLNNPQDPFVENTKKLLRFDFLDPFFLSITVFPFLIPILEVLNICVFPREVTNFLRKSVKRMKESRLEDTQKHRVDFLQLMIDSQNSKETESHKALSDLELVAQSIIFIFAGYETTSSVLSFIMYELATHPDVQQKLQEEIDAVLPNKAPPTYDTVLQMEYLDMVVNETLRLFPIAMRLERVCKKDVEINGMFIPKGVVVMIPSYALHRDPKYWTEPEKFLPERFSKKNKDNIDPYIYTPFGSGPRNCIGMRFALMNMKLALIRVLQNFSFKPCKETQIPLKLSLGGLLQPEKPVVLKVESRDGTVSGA
How it was run: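 qHTS, 1536-well. CYP3A4 + proluciferin substrate, cpd 10 min RT → NADPH regen 1 h RT → detection reagent 20 min → luminescence (RLU). Ketoconazole positive control.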

[13] = target: Nuclear receptor subfamily 1 group I member 2 (Rattus norvegicus) (UniProt Q9R1A7); test: Rat pregnane X receptor (rPXR) activation by small molecules, qHTS assay (AID 1346983); settings: rPXR luciferase reporter cells, One-Glo luminescence, 24 h; max activation: active compounds read high; note: nearly all actives have a fitted effect of over 20% in size
Chain of Nuclear receptor subfamily 1 group I member 2 (Rattus norvegicus) (Q9R1A7 whole entry, looked up): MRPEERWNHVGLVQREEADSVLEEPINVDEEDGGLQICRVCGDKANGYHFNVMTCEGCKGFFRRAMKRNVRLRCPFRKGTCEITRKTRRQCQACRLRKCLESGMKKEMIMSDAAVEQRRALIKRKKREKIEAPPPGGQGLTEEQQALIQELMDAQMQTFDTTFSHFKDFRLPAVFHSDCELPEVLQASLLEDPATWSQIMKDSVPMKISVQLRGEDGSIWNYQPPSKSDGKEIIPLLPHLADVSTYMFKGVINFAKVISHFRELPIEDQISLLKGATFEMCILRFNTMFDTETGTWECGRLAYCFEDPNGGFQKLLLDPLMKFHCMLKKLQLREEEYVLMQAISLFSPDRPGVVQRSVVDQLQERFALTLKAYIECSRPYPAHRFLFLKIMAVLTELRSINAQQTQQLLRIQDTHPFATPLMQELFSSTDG
How it was run: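 Luminescent readout (One-Glo luciferase, 30 min room temperature) followed 24 hr compound treatment at 37 C of rPXR cells plated 2,000 per well and preincubated 5hr; qHTS format with compounds delivered in DMSO.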

[14] = target: Nuclear receptor subfamily 1 group I member 2 (Homo sapiens) (UniProt O75469); test: Human pregnane X receptor (PXR) activation by small molecules, qHTS assay (AID 1346985); note: nearly all actives have a fitted effect of over 40% in size
How it was run: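 DPX-2 cells (HepG2 co-transfected with a PXR response element and a CYP3A4-promoter luciferase construct) were seeded at 2,000 per well, rested 5 hr at 37C, then exposed to DMSO-dissolved compounds for 24 hr. Activation was read as luciferase luminescence.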

[15] = target: Nuclear receptor subfamily 1 group I member 2 (Homo sapiens) (UniProt O75469); test: CYP3A4 induction through human pregnane X receptor (PXR) by small molecules, qHTS assay (AID 1346984); note: nearly all actives have a fitted effect of over 40% in size
How it was run: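 Cells (DPX-2; HepG2 with PXR element plus CYP3A4-promoter luciferase) settled 5hr, then were treated 24hr at 37C. A 3hr, 3uM-final Luciferin-IPA step preceded luminescence measurement with One-Glo.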

SMILES	Potency [1]	Potency [2]	Potency [3]	outcome [4]	Potency [5]	Potency [6]	Potency [7]	Potency [8]	Potency [9]	Potency [10]	Potency [11]	Potency [12]	max activation [13] [%]	Potency [14]	Potency [15]
CCCCOC(=O)CCCCC(=O)OCCCC	inactive	inactive	inactive	inactive	inactive	inactive	inactive	35.6 µM (active)	11.2 µM (active)	31.7 µM (active)	inactive	inactive	–	–	–
COc1cc(NC(C)CCCN)c2ncccc2c1 (stereo not drawn)	29.8 µM (active)	inactive	inactive	inactive	inactive	inactive	–	–	–	–	inactive	–	-6.86	inactive	–
COc1ccc(CCN(C)CCCN2CCc3cc(OC)c(OC)cc3CC2=O)cc1OC	inactive	inactive	inactive	inactive	inactive	inactive	inactive	inactive	inactive	inactive	–	–	3.44	inactive	inactive
c1ccc(CCCc2ccncc2)cc1	inactive	inactive	inactive	inactive	inactive	30.6 µM (active)	4.48 µM (active)	0.633 µM (active)	2 µM (active)	1.42 µM (active)	inactive	0.448 µM (active)	–	–	–
CNc1c2c(nn1C)CCCC2	inactive	inactive	inactive	inactive	inactive	inactive	inactive	inactive	inactive	inactive	inactive	inactive	-2.75	inactive	inactive
COc1ccc(C(=O)NCc2ccc(OCCN(C)C)cc2)cc1OC	inactive	inactive	inactive	inactive	inactive	inactive	inactive	inactive	inactive	inactive	inactive	inactive	-0.841	inactive	inactive
O=C(O)CCC(=O)c1ccc(-c2ccccc2)cc1	inactive	inactive	inactive	inactive	inactive	inactive	inactive	–	inactive	inactive	inactive	–	11.9	inactive	inactive
CCN(CC)CCNC(=O)c1cc(Cl)c(N)cc1OC	inactive	inactive	inactive	inactive	inactive	inactive	7.76 µM (active)	inactive	inactive	inactive	inactive	inactive	–	–	–
CCN(CC)C(=O)N1CCN(C)CC1	inactive	inactive	inactive	inactive	inactive	inactive	inactive	inactive	–	–	inactive	inactive	-2.03	inactive	inactive
Cc1c[nH]c2ccccc12	inactive	inactive	inactive	inactive	inactive	inactive	inactive	inactive	inactive	–	inactive	inactive	-6.59	inactive	inactive
CCOC(=O)c1c(N)sc2c1CCN(Cc1ccccc1)C2	inactive	inactive	inactive	inactive	inactive	inactive	0.0219 µM (active)	0.871 µM (active)	3.47 µM (active)	15.5 µM (active)	–	–	-1.17	inactive	inactive
CSCC[C@H](NC(=O)[C@H](Cc1c[nH]c2ccccc12)NC(=O)CCNC(=O)OC(C)(C)C)C(=O)N[C@@H](CC(=O)O)C(=O)N[C@@H](Cc1ccccc1)C(N)=O	inactive	inactive	inactive	inactive	inactive	inactive	inactive	inactive	inactive	inactive	inactive	–	–	–	–
NC(=O)CCCCC(N)=O	inactive	inactive	inactive	inactive	inactive	inactive	inactive	inactive	inactive	inactive	inactive	–	–	–	–
CC(C)N(C)C	inactive	inactive	inactive	inactive	inactive	inactive	inactive	inactive	inactive	inactive	inactive	–	–	–	–
CC[C@H]1OC(=O)[C@H](C)[C@@H](O[C@H]2C[C@@](C)(OC)[C@@H](O)[C@H](C)O2)[C@H](C)[C@@H](O[C@@H]2O[C@H](C)C[C@H](N(C)C)[C@H]2O)[C@](C)(O)C[C@@H](C)CN(C)[C@H](C)[C@@H](O)[C@]1(C)O	18.1 µM (active)	inactive	inactive	inactive	inactive	inactive	inactive	inactive	inactive	inactive	inactive	–	–	inactive	–
CC[C@@H](CO)NCCN[C@@H](CC)CO	inactive	inactive	inactive	inactive	inactive	inactive	inactive	inactive	inactive	inactive	inactive	–	2.2	inactive	inactive
O=C(CCS)OCC(COC(=O)CCS)(COC(=O)CCS)COC(=O)CCS	inactive	inactive	inactive	inactive	inactive	inactive	inactive	15.9 µM (active)	15.9 µM (active)	inactive	38.9 µM (active)	5.64 µM (active)	–	–	–
CCOC(=O)C(C)O (stereo not drawn)	inactive	inactive	inactive	inactive	inactive	inactive	inactive	inactive	inactive	inactive	inactive	–	–	–	–
